Source: PubChem BioAssay (NCATS)
Results filed as inconclusive are left out. Calls of active or inactive are those of the source. Calls come from the whole dose curve; as a rule, active = well fitted curve in the direction sought with a large enough effect; inconclusive = small, poorly fitted or top-dose-only effect, or another doubt; inactive = no such curve, though single readings can be large; an effect the other way counts as inactive or inconclusive.

What was measured:
[1] = qHTS of pediatric cancer cell lines to identify multiple opportunities for drug repurposing: Primary screen for U-2 OS cells (AID 1347096); note: nearly all actives have a fitted effect of over 50% in size
Summary of the method: (§1)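 Viability after 48 h compound treatment at 37C, 500-1,000 cells/well, read as ATP luminescence with CellTiter-Glo. Primary screens used 11-point (MIPE, 0.78 nM-46 µM) or 8-point (NPC, 0.59 nM-46 µM) final concentrations; follow-up screens used 11-point dilutions.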

[2] = qHTS of pediatric cancer cell lines to identify multiple opportunities for drug repurposing: Primary screen for Rh18 cells (AID 1347102); note: nearly all actives have a fitted effect of over 65% in size; note: potency is the fitted concentration of half-maximal effect
Summary of the method: as §1

[3] = qHTS of pediatric cancer cell lines to identify multiple opportunities for drug repurposing: Primary screen for OHS-50 cells (AID 1347103); note: nearly all actives have a fitted effect of over 40% in size; note: potency is the fitted concentration of half-maximal effect
Summary of the method: (§2)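 Cells (500-1,000/well) rested 5 h, then received compounds for 48 h; metabolically active cells were measured by CellTiter-Glo luminescence. Final concentrations spanned up to 46 µM (MIPE, 11-point) or 0.59 nM-46 µM (NPC, 8-point) in primary screens, 11-point in follow-ups.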

[4] = qHTS of pediatric cancer cell lines to identify multiple opportunities for drug repurposing: Primary screen for RD cells (AID 1347104); note: nearly all actives have a fitted effect of over 55% in size; note: potency is the fitted concentration of half-maximal effect
Summary of the method: (§3)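 500-1,000 cells/well; 5 h pre-incubation 37 °C/5% CO2; compound pinned; 48 h; CellTiter-Glo, 15 min RT; luminescence. MIPE 11-pt from 0.78 nM, NPC 8-pt from 0.59 nM final. Bortezomib 2.3 µM final as positive control.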

[5] = qHTS of pediatric cancer cell lines to identify multiple opportunities for drug repurposing: Primary screen for MG 63 (6-TG R) cells (AID 1347105); note: nearly all actives have a fitted effect of over 50% in size; note: potency is the fitted concentration of half-maximal effect
Summary of the method: as §3

[6] = qHTS of pediatric cancer cell lines to identify multiple opportunities for drug repurposing: Primary screen for control Hh wild type fibroblast cells (AID 1347106);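 note: series mostly up to about 46 µM; a drop in luminescence marks cytotoxicity and a rise apparent proliferation; nearly all actives have a fitted effect of over 55% in size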
Summary of the method: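 Cells (500-1,000/well) in growth media were settled 5 h at 37 degrees C, then given compounds for 48 h. Viability was read as CellTiter-Glo luminescence. Primary runs used MIPE at 11 points (0.78 nM-46 µM) and NPC at 8 points (0.59 nM-46 µM); follow-ups used 11 points.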

[7] = qHTS of pediatric cancer cell lines to identify multiple opportunities for drug repurposing: Primary screen for Rh30 cells (AID 1347107); note: series mostly up to about 46 µM; nearly all actives have a fitted effect of over 75% in size
Summary of the method: as §1

[8] = qHTS of pediatric cancer cell lines to identify multiple opportunities for drug repurposing: Primary screen for NB-EBc1 cells (AID 1347095); note: potency is the fitted concentration of half-maximal effect
Summary of the method: as §3

[9] = qHTS of pediatric cancer cell lines to identify multiple opportunities for drug repurposing: Primary screen for Saos-2 cells (AID 1347097); note: nearly all actives have a fitted effect of over 40% in size; note: potency is the fitted concentration of half-maximal effect
Summary of the method: as §3

[10] = qHTS of pediatric cancer cell lines to identify multiple opportunities for drug repurposing: Primary screen for LAN-5 cells (AID 1347100); note: potency is the fitted concentration of half-maximal effect
Summary of the method: as §1

[11] = qHTS of pediatric cancer cell lines to identify multiple opportunities for drug repurposing: Primary screen for BT-12 cells (AID 1347101); note: nearly all actives have a fitted effect of over 25% in size; note: potency is the fitted concentration of half-maximal effect
Summary of the method: as §2

[12] = qHTS of pediatric cancer cell lines to identify multiple opportunities for drug repurposing: Confirmatory screen for A673 cells (AID 1347110); conditions: A673 Ewing sarcoma cell viability; note: potency is the fitted concentration of half-maximal effect; nearly all actives have a fitted effect of over 65% in size
Summary of the method: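 qHTS titration format: primary MIPE 0.78 nM-46 µM (11 pts), NPC 0.59 nM-46 µM; confirmation 11 pts. 48 h, CTG luminescence.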

[13] = qHTS of pediatric cancer cell lines to identify multiple opportunities for drug repurposing: Confirmatory screen for SK-N-MC cells (AID 1347111); conditions: SK-N-MC cell viability;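 note: potency is the fitted concentration of half-maximal effect; cells exposed to compound for 48 h before the readout; nearly all actives have a fitted effect of over 70% in size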
Summary of the method: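 SK-N-MC cells at 500-1,000 cells/well in growth media were pre-incubated 5 h, then exposed to compounds at 11-point dilutions for 48 h at 37 degrees C, 5% CO2. Viability was read as CellTiter-Glo luminescence.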

[14] = qHTS of pediatric cancer cell lines to identify multiple opportunities for drug repurposing: Confirmatory screen for BT-12 cells (AID 1347112); note: potency is the fitted concentration of half-maximal effect; nearly all actives have a fitted effect of over 55% in size
Summary of the method: as §1

[15] = qHTS of pediatric cancer cell lines to identify multiple opportunities for drug repurposing: Primary screen for SK-N-SH cells (AID 1347098); note: nearly all actives have a fitted effect of over 65% in size; note: potency is the fitted concentration of half-maximal effect
Summary of the method: as §2

[16] = qHTS of pediatric cancer cell lines to identify multiple opportunities for drug repurposing: Primary screen for NB1643 cells (AID 1347099); note: nearly all actives have a fitted effect of over 50% in size; note: potency is the fitted concentration of half-maximal effect
Summary of the method: as §3

[17] = qHTS of pediatric cancer cell lines to identify multiple opportunities for drug repurposing: Primary screen for Rh41 cells (AID 1347108); note: nearly all actives have a fitted effect of over 70% in size; note: potency is the fitted concentration of half-maximal effect
Summary of the method: as §3

[18] = qHTS of pediatric cancer cell lines to identify multiple opportunities for drug repurposing: Confirmatory screen for NB1643 cells (AID 1347109); note: potency is the fitted concentration of half-maximal effect; nearly all actives have a fitted effect of over 45% in size
Summary of the method: as §1

[19] = qHTS of pediatric cancer cell lines to identify multiple opportunities for drug repurposing: Confirmatory screen for LAN-5 cells (AID 1347113); note: potency is the fitted concentration of half-maximal effect; nearly all actives have a fitted effect of over 65% in size
Summary of the method: as §1

[20] = qHTS of pediatric cancer cell lines to identify multiple opportunities for drug repurposing: Confirmatory screen for DAOY cells (AID 1347114)
Summary of the method: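 Viability measured as metabolically active cells via CellTiter-Glo luminescence following 48 hours of compound exposure, 11-point dilutions in confirmatory testing. 500-1,000 cells/well plated 5 hours before dosing; controls were DMSO and 2.3 µM bortezomib.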

Measured: Potency

Cc1nc2ccccc2n1Cc1ccc(Cl)cc1
inactive: [1] | [2] | [4] | [5] | [6] | [7]
active: [3] 3.47 µM

COC(=O)Nc1nc2ccc(C(=O)C3CC3)cc2[nH]1
inactive: [2] | [6] | [7]
active: [8] 0.596 µM | [9] 0.841 µM | [10] 0.841 µM | [11] 2.19 µM | [3] 1.1 µM | [12] 1.31 µM | [13] 1.04 µM | [14] 16.5 µM

Cc1c(Nc2ncccc2C(=O)O)cccc1C(F)(F)F
not listed: [5] | [8] | [12] | [13] | [14] | [18] | [19] | [20]
inactive: all other assays above

C#C[C@]1(O)CC[C@H]2[C@@H]3CCc4cc(O)ccc4[C@H]3CC[C@@]21C
active: [9] 8.41 µM | [3] 24.6 µM
inactive: [1] | [5] | [6] | [7]

CCCCC1C(=O)N(c2ccccc2)N(c2ccc(O)cc2)C1=O (stereo unspecified)
inactive: [6]
active: [8] 2.99 µM | [9] 16.8 µM | [16] 6.68 µM | [10] 5.96 µM | [11] 5.5 µM | [2] 8.41 µM | [3] 11 µM | [4] 6.68 µM | [5] 21.1 µM | [17] 5.96 µM

N=C1N=C(N)c2cc3ccccc3cc21
active: [9] 24.3 µM | [15] 25 µM | [16] 19.3 µM | [10] 24.3 µM | [11] 25.2 µM | [2] 48.6 µM | [3] 17.8 µM | [4] 34.4 µM | [5] 24.3 µM | [17] 30.6 µM | [18] 33.9 µM | [12] 38 µM | [13] 17 µM | [19] 38 µM | [20] 42.7 µM

O=Cc1ccc(O)c(O)c1O
inactive: [8] | [11] | [3] | [5] | [6] | [7] | [17]

COc1cc(NC(C)CCCN)c2ncccc2c1 (stereo unspecified)
inactive: [10] | [5] | [6] | [7]
active: [9] 23.7 µM | [15] 17.2 µM | [3] 24.6 µM
